A short description of assay [1]: qHTS assay to identify small molecule agonists of the estrogen receptor alpha (ER-alpha) signaling pathway in the presence of an antagonist - cell viability counter screen (AID 1259386).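 Also: cells exposed to compounds for 22 h at 37 °C before the viability read; nearly all actives have a fitted effect of over 30% in size.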 Also: potency is read from the fitted curve at half-maximal effect. In a few lines: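 VM7Luc4E2, stripped-serum pre-culture 5 d; 24hr plating; +ICI-182,780 10.0nM final; cpds 15 conc, 22hr, 37C/5% CO2; CellTiter-Fluor added at 21hr, fluorescence 1hr later.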

Assay [2] deals with Progesterone receptor (Homo sapiens) (UniProt P06401). As to the kind of experiment: qHTS assay to identify small molecule agonists of the progesterone receptor (PR) signaling pathway (AID 1346784; calls by dose curve; also: nearly all actives have a fitted effect of over 30% in size; also: potency is read from the fitted curve at half-maximal effect). In a few lines:
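Agonist mode, quantitative HTS format in a HEK 293T line expressing a UAS-controlled beta-lactamase reporter; 16 hr compound exposure at 37C in 2% charcoal-stripped FBS, then LiveBLAzer B/G FRET fluorescence.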
In general terms: In qHTS, concentration-response curves come from the screen itself.

The nature of assay [3]: qHTS assay to identify small molecule antagonists of the progesterone receptor (PR) signaling pathway - cell viability counter screen (AID 1346798). Also: nearly all actives have a fitted effect of over 50% in size. Also: potency is read from the fitted curve at half-maximal effect. In a few lines: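 Same-well multiplex: after 16 hr at 37C with compound and R5020 stimulation, HEK293T cells carrying a UAS-bla reporter received LiveBLAzer substrate (2 hr RT), then CellTiter-Glo (30 min RT) for luminescent viability.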

Assay [4] can be described thus: qHTS assay to identify small molecule agonists of the progesterone receptor (PR) signaling pathway - cell viability counter screen (AID 1346799; calls by dose curve; also: nearly all actives have a fitted effect of over 45% in size; also: potency is read from the fitted curve at half-maximal effect). In a few lines: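 Counter screen for cytotoxicity: compound-treated PR-UAS-bla HEK293T cells (16 hr, 37C, 5% CO2) were assayed with CellTiter-Glo, luminescence measured after 30 min at room temperature.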
Assay [5] can be described thus: qHTS assay to identify small molecule antagonists of the TGF-beta/Smad signaling pathway - cell viability counter screen (AID 1346824). Also: nearly all actives have a fitted effect of over 50% in size. In a few lines:
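Cytotoxicity counter-screen run in the same wells as the beta-lactamase Smad reporter read: CellTiter-Glo luminescence after 30 min at room temperature. HEK 293T SBE-bla cells had 5 hr compound exposure at 37 C with TGF-beta1 (0.25 ng/mL stock).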

Assay [6] is described as follows: qHTS assay to identify small molecule agonists of the TGF-beta/Smad signaling pathway - cell viability counter screen (AID 1346829). Also: nearly all actives have a fitted effect of over 45% in size. Also: potency is read from the fitted curve at half-maximal effect. In a few lines:
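SBE-bla HEK 293T cells plated overnight, compound exposure 5 hr at 37 C. Viability read in the same wells by CellTiter-Glo luminescence after 30 min at room temperature, following the beta-lactamase read.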

Assay [7] concerns the target Thyrotropin-releasing hormone receptor (Homo sapiens) (UniProt P34981). Briefly: qHTS assay to identify small molecule antagonists of the thyrotropin-releasing hormone receptor (TRHR) signaling pathway (AID 1346877; active = well fitted inhibition curve with a large enough effect in the repeat runs, not every such curve was filed as active; also: series mostly up to about 51 µM). In a few lines:
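Intracellular calcium fluorescence, read kinetically every second over 3 min, reports TRH-evoked signalling in HEK293 cells carrying TRHR. Test compounds were added 5 min ahead of a 1 nM TRH challenge.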

The target is the same in assay [8]. Briefly: qHTS assay to identify small molecule agonists of the thyrotropin-releasing hormone receptor (TRHR) signaling pathway (AID 1346891; calls by dose curve;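 also: HEK293 cells expressing TRHR with calcium dye readout; series mostly up to about 58 µM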). In a few lines: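 Agonist-mode calcium mobilisation screen: TRHR-transfected HEK293 cells cultured overnight (18 h), dye-loaded for 2 h at 37 °C, exposed to compounds, and monitored by fluorescence for 3 min.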
Assay [9] in a line: qHTS assay to identify small molecule agonists of the TGF-beta/Smad signaling pathway (AID 1346859; active = well fitted activation curve with a large enough effect in the signal ratio in the repeat runs, not every such curve was filed as active; the % refers to the signal ratio; also: series mostly up to about 77 µM). In a few lines:
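Smad-responsive beta-lactamase reporter cells (HEK 293T) received compounds from DMSO stocks after overnight attachment, were incubated 5 hr, then treated 2 hr with FRET substrate before dual-emission fluorescence measurement (405 nm excitation).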

Assay [10] concerns the target Progesterone receptor (Homo sapiens) (UniProt P06401). Briefly: qHTS assay to identify small molecule antagonists of the progesterone receptor (PR) signaling pathway (AID 1346795; active = well fitted inhibition curve with a large enough effect in the signal ratio in the repeat runs, not every such curve was filed as active; the % refers to the signal ratio; also: potency is read from the fitted curve at half-maximal effect). In a few lines:
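HEK293T PR-UAS-bla reporter cells in charcoal-stripped serum (2%) received compound after a 6 hr settling period, followed by R5020 agonist at 1 nM final; 16 hr incubation preceded the FRET substrate step and fluorescence measurement.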

Values joined by “and” are separate entries in the source; they are usually repeats but may differ in a detail not shown here. Identical values can stand only once. Inconclusive results are not listed. A structure can be active in one record and inactive in another. Active and inactive are the calls of the source. Unless noted, calls follow the shape of the dose curve; as a rule, active = well fitted curve in the direction sought with a large enough effect in the repeat runs; inconclusive = weak or mixed curves; inactive = no such curve, though single readings can be large; an effect the other way counts as inactive or inconclusive.
% is scaled to controls: 0 for no effect and ±100 for the full control effect.

Progesterone receptor (Homo sapiens), sequence (P06401 whole entry, looked up): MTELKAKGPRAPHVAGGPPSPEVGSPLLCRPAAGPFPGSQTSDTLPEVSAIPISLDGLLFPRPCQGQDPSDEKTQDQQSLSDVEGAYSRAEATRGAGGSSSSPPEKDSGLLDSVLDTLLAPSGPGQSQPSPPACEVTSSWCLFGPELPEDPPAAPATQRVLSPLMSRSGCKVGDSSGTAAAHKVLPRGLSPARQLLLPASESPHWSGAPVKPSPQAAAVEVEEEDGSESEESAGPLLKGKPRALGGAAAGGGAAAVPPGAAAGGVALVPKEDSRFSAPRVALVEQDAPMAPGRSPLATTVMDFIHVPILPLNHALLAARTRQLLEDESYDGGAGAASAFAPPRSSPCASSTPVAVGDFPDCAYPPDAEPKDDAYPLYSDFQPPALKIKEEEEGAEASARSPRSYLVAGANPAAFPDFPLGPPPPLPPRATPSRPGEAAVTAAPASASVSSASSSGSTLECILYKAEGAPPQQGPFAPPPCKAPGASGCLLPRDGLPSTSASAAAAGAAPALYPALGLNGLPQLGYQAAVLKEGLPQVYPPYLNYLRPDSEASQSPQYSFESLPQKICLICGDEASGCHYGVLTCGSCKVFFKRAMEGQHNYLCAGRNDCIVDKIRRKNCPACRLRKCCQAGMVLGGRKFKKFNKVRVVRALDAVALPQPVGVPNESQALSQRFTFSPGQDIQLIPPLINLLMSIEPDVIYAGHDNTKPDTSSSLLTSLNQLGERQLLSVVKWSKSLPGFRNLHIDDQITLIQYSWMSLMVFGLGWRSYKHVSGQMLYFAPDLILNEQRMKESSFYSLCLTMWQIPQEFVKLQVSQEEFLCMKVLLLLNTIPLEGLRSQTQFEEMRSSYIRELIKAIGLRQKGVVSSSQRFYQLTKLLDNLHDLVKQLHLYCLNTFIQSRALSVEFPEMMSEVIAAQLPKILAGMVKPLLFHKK
Thyrotropin-releasing hormone receptor (Homo sapiens), sequence (P34981 whole entry, looked up): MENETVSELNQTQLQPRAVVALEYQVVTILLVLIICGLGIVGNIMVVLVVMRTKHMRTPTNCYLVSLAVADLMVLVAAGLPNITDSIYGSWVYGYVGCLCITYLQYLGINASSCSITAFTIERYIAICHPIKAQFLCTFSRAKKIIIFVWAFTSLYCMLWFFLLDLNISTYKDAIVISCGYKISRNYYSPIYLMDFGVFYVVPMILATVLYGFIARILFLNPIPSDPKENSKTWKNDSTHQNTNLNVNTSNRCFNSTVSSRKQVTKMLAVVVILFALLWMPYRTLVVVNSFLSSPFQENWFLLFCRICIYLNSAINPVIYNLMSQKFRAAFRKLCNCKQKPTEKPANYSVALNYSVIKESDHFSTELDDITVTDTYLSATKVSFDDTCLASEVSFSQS

Take `O=C(c1ccc(F)cc1)C1CCN(CCn2c(=O)[nH]c3ccccc3c2=O)CC1`: the Potency result in assay [1], in assay [2], in [3], in [4], in [5] and in assay [6] was “inactive” each time.
With `CSc1ccc(/C=C2/C(C)=C(CC(=O)O)c3cc(F)ccc32)cc1`, the Potency entry in [1], in assay [2], in assay [3], in [4], in [5] and in [6] was “inactive” in each case. The Potency result in [7] and in [8] was “inactive” in each case.
Take `Oc1ccc(N=Nc2ccccc2)cc1`: in assay [1], the Potency is 27.7 µM (active). Also, the Potency entry in assay [2], in assay [3], in assay [4], in [5], in [6] and in [9] was “inactive” throughout. Besides, the Potency result in assay [7] and in [8] was “inactive” each time.
Turning to `Nc1ccc2cc(S(=O)(=O)O)cc(O)c2c1N=Nc1ccccc1C(F)(F)F`, the Potency in assay [1] is 48.6 µM (active). Further, the Potency entry in assay [2], in [3], in assay [4], in assay [6], in assay [9] and in [7] was “inactive” throughout. The Potency entry in [8] is “inactive”.
Turning to `COc1cccc(N)c1`, the Potency result in assay [1], in [2], in assay [3], in assay [4], in [6] and in [9] was “inactive” throughout. The Potency result in assay [7] and in assay [8] was “inactive” throughout.
Consider `C=C(C)C(=O)OCC[N+](C)(C)C`, for which the Potency result in assay [1], in assay [2], in assay [4], in [5], in [6] and in [9] was “inactive” throughout.
Regarding `Cc1nc(-c2ccc3c(c2)CCN(CCC2CCC(NC(=O)/C=C/c4ccc(F)cc4)CC2)CC3)no1` (configuration not stated), the Potency entry in assay [1], in assay [2], in assay [3], in [4], in assay [5] and in assay [6] was “inactive” in each case. Further, the Potency result in assay [9], in assay [7] and in [8] was “inactive” throughout.
For `CC1=NC(C)OC1C` (configuration not stated), the Potency entry in assay [1], in [2], in assay [3], in assay [4], in [5] and in assay [6] was “inactive” in each case. The Potency entry in [9], in assay [7] and in assay [8] was “inactive” each time.
With `Nc1cc(C(F)(F)F)ccc1S`, the Potency entry in assay [1], in assay [2], in assay [5], in assay [6], in [9] and in assay [7] was “inactive” throughout. Besides, the Potency entry in [8] was “inactive”. The Potency in assay [3] was 13.3 µM (active).
For the molecule `O=Cc1cc(O)ccc1Br`, the Potency result in [1], in assay [5], in assay [6] and in [9] was “inactive” in each case. The Potency in assay [2] is 0.983 µM (active); in assay [10], 55.3 µM (active).
Consider `C[n+]1cc2c3c(ccc2c2ccc4cc5c(cc4c21)OCO5)OCO3`, for which the Potency in [1] is 13 µM (active); in assay [3], 3.66 µM (active); in assay [4], 3.26 µM (active); in assay [6], 6.57 µM (active). For the same molecule, the activation was -18.8% [at 19 µM] (inactive) in assay [2] and 2.25% [at 11.8 µM] (inactive) in assay [8]. In addition, the activity, negative = inhibition in assay [7] was 3.07% [at 10.5 µM] (inactive).
For `CCC(CN)=C(c1ccccc1)c1ccccc1`, the Potency result in assay [1], in assay [2], in [3], in assay [4], in assay [5] and in assay [6] was “inactive” throughout. Moreover, the Potency entry in [9], in [7] and in [8] was “inactive” throughout.
For the molecule `CCC(N)(CO)CO`, the Potency entry in assay [1], in assay [2], in assay [3], in assay [4], in assay [5] and in [6] was “inactive” each time. For the same molecule, the Potency result in [9], in [7] and in assay [8] was “inactive” each time.
`CCCC(C)c1ccccc1O` (configuration not stated): the Potency result in assay [1], in assay [2], in assay [3], in [4], in assay [5] and in assay [6] was “inactive” in each case. The Potency entry in assay [9], in assay [7] and in assay [8] was “inactive” each time.
On to `NC(=O)CC[C@@H]1NC(=O)[C@H](Cc2ccccc2)NC(=O)[C@H](Cc2ccc(O)cc2)NC(=O)CCSSC[C@@H](C(=O)N2CCC[C@H]2C(=O)N[C@@H](CCCN=C(N)N)C(=O)NCC(N)=O)NC(=O)[C@H](CC(N)=O)NC1=O`, for which the Potency entry in [1], in assay [2], in [10], in assay [4], in [6] and in assay [9] was “inactive” in each case.
As for `CC1=C(/C=C/C(C)=C/C=C/C(C)=C/C=O)C(C)(C)CCC1`, the Potency in assay [1] was 60.8 µM (active); in assay [10], 54.2 µM (active); in assay [3], 68.2 µM (active); in assay [4], 60.8 µM (active). Also, the Potency entry in assay [9], in assay [7] and in [8] was “inactive” throughout.
For `COC(=O)C1=C(C)NC(C)=C(C(=O)OCC(C)C)C1c1ccccc1[N+](=O)[O-]` (configuration not stated), the Potency in assay [1] was 54.5 µM (active) and inactive; in assay [10], 10.6 µM (active). Moreover, the Potency result in [5], in assay [6], in assay [9] and in [8] was “inactive” throughout.
Consider `Cc1cc2c(cc1C(F)(F)F)N(C(=O)Nc1ccc(Oc3cccnc3C)nc1)CC2`, for which the Potency result in [1], in [2], in [4] and in [6] was “inactive” in each case.
`C[C@H](CCC(=O)O)[C@H]1CC[C@H]2[C@@H]3CC[C@@H]4C[C@H](O)CC[C@]4(C)[C@H]3CC[C@]12C`: the Potency entry in [1] and in assay [6] was “inactive” in each case. In addition, the Potency in assay [10] is 19.3 µM (active) and 48.6 µM (active); in assay [3], 24.2 µM (active) and 61.1 µM (active); in [4], 30.5 µM (active) and 38.6 µM (active).
Consider `CC1(C)CCC(C)(C)c2cc(C(=O)Nc3ccc(C(=O)O)cc3)ccc21`, for which the Potency entry in assay [1], in assay [2], in [5], in [6], in [7] and in [8] was “inactive” throughout.
For the molecule `S=c1[nH]c2ccccc2s1`, the Potency entry in [1], in assay [2], in assay [5], in [6], in assay [9] and in assay [7] was “inactive” throughout. In addition, the Potency entry in [8] was “inactive”.

The values are drawn from PubChem BioAssay (Tox21).
